Source: PubChem BioAssay
Only some compounds are listed: those with a hit (about 11% of all), similar ones and a draw of the others.
G9a inh – inhibitors of human histone lysine methyltransferase G9a; Potency, µM (titrated, usually from 102 µM), for the others: at the highest dose activity, negative = inhibition, usual class: inhibitors; actives 8.8% (n = 350,000); G9a H3K9 monomethylation, AlphaScreen, 2 h; AID 504332; Q96KQ7; note: % is set by controls: 0 for no effect and ±100 for the full control effect; nearly all actives have a fitted effect of over 75% in size
Target sequence (Q96KQ7 913-1193 limits assumed): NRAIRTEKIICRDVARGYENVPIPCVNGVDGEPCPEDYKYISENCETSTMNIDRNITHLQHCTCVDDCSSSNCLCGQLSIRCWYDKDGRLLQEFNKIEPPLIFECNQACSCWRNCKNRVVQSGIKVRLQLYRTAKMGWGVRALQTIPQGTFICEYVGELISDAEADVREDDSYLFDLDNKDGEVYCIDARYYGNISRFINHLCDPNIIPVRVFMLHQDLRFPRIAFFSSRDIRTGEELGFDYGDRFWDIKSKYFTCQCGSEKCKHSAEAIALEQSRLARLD
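AlphaScreen detection with an anti-monomethyl H3K9 antibody quantified product after a 2 h room-temperature reaction containing 500 nM biotinylated H3K9 peptide, 20 µM SAM and 20 nM enzyme, which had been preincubated 15 min with compound.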
JMJD2A Tudor inh – inhibitors of human JMJD2A Tudor domain; actives 4.4% (n = 390,000); O75164; AlphaScreen JMJD2A-Tudor / H3K4me3 peptide binding; Potency, µM (series often up to 114 µM), for inactives: at the top dose activity change, negative = inhibition, usual class: inhibitors; note: % is set by controls: 0 for no effect and ±100 for the full control effect; nearly all actives have a fitted effect of over 50% in size
BAZ2B block – blocks human BAZ2B | Q9UIF8 | AlphaScreen BAZ2B-H3K14Ac peptide displacement | Potency, µM (titrated, usually from 114 µM), for inactives: at the highest dose activity change, negative = inhibition, most hits filed as inhibitors | actives 4.4% (n = 360,000) | AID 504333; note: % is set by controls: 0 for no effect and ±100 for the full control effect; nearly all actives have a fitted effect of over 60% in size
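In this displacement format the biotinylated H3(5-23) peptide acetylated at Lys14 serves as ligand at 50 nM, with BAZ2B at 50 nM in PBS pH 7.4 containing 0.01% Tween-20. Donor and acceptor beads are 10 ug/mL final.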
L3MBTL1 inh – inhibitors of human L3MBTL1; AlphaScreen L3MBTL1–H3K9me1 peptide binding; Potency, µM (doses to about 57.1 µM), without a hit: at the top dose activity, negative = inhibition, most hits filed as inhibitors; actives 0.66% (n = 230,000); AID 485360; Q9Y468; note: % is set by controls: 0 for no effect and ±100 for the full control effect; nearly all actives have a fitted effect of over 60% in size
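AlphaScreen proximity signal between nickel-chelate acceptor and streptavidin donor beads (final 10 ug/mL) reports binding of 50 nM L3MBTL1 to 75 nM biotin-H3 K9me1 peptide; complex incubated with compounds 30 min at room temperature; cefsulodin titration as control.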
HP1b binding inh – blocks HP1-beta chromodomain binding to methylated histone tails. AlphaScreen HP1-beta / biotin-H3K9me3 peptide binding. P83916. AID 540317. Potency, µM (titrated, usually from 114 µM), for inactives: at the top dose activity change, negative = inhibition, usual class: inhibitors. actives 0.56% (n = 390,000); note: nearly all actives have a fitted effect of over 70% in size
Target sequence (P83916 whole entry, looked up): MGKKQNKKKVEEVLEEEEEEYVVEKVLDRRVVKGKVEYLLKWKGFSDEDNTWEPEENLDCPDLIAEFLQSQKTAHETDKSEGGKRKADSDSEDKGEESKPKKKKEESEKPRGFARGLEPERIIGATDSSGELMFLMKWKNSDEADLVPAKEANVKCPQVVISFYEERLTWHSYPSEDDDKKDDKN
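HP1-beta protein (50 nM final) preincubated 30 min at room temperature with biotinylated H3(1-18)K9me3 peptide (50 nM) in PBS pH 7.4, 0.01% Tween-20, then compound added for 30 min. AlphaScreen streptavidin donor/nickel chelate acceptor beads (10 ug/mL final), 30 min dark, luminescence read.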
* hit, by the source's call; ? = inconclusive; . = no result shown; ! = not confirmed by another sample; [ ] = remark or other dose. Calls come from the whole dose curve; as a rule, active = well fitted inhibition curve with a large enough effect; inconclusive = small, poorly fitted or top-dose-only effect; inactive = no such curve, though single readings can be large or run the other way. Potency is the fitted concentration of half-maximal effect.

SMILES	G9a inh	JMJD2A Tudor inh	BAZ2B block	L3MBTL1 inh	HP1b binding inh
CCc1ccc(-n2nc(CO)c(C(=O)NCCc3ccccc3)n2)cc1	12%[59 µM]	-11%	4%	.	36%
COc1ccc(CCNc2nc(-c3ccc(O)cc3)cs2)cc1OC	22µM*	?	?	-11%	-7%
CC(=O)Nc1nonc1-c1nnc(SCc2cccc(Br)c2)n1C	1%[59 µM]	-11%	?	.	44%
O=C(Nc1ccc2c(c1)OCO2)C1CCN(S(=O)(=O)Cc2ccccc2)CC1	12%[59 µM]	-10%	1%	0%	41%
CCOc1cc(CNc2ccc(O)cc2)cc(Br)c1OCc1ccccc1F	11µM*	50µM*	-32%	16µM*	18µM*
CC(C)(C)n1nc2c(c1NC(=O)c1cccc(Cl)c1)CS(=O)(=O)C2	-3%	-10%	13%	.	25%
CCOc1ccc(S(=O)(=O)Nc2cccc(C(=O)NCCCn3ccnc3)c2)cc1	-2%[59 µM]	-21%	-11%	0%	39%
O=[N+]([O-])c1ccc(N/N=C/c2sc(N3CCOCC3)nc2-c2ccccc2)c(S(=O)(=O)Nc2ccc(Cl)cc2)c1	40µM*	?	11µM*	-3%	?
O=C(Cc1ccccc1F)Nc1cc(S(=O)(=O)N2CCCC2)ccc1Cl	27%[59 µM]	-5%	-6%	1%	22%
COc1ccc(NC(=O)N2CCN(S(=O)(=O)c3ccc4c(ccn4C)c3)CC2)cc1OC	-19%[59 µM]	?	-22%	.	23%[57 µM]
CC(=O)N(c1ccc(Cl)cc1)C1SC(=O)N(c2ccccc2)C1=O (configuration not stated)	.	-13%	.	.	34%
CN(C)c1ccc(/C=C(\Cl)c2nc3ccccc3s2)cc1	14µM*	-33%	45µM*	10µM*	7%
COc1cc(OC)cc(-n2c(=O)c3sccc3n(Cc3ccc(F)cc3)c2=O)c1	7%[59 µM]	-15%	5%	.	28%
CN1CCN(CC(=O)N2c3ccccc3C(C)(c3ccccc3)CC2(C)C)CC1 (configuration not stated)	12%[12.7 µM]	-24%	3%	4%	25%
Cc1ccc(CN2CC(C(=O)Nc3nnc(SCc4c(Cl)cccc4Cl)s3)CC2=O)cc1 (configuration not stated)	10µM*	?	?	-21%	-6%
CCN(CC)Cc1cc2[nH]c3c4ccc(Cl)cc4ncc3c2cc1OC	45µM*	-23%	-18%	.	31%
CCN(CC)c1ccc(CN(C(=O)c2cccs2)C2CCS(=O)(=O)C2)cc1 (configuration not stated)	40µM*	?	?	.	5%
CC(c1ccccc1)n1c(-c2ccncc2)n[nH]c1=S (configuration not stated)	2.5µM*	18µM*	5%	.	15%
Cc1nc(C(F)(F)F)c(C(=O)N/N=C(\N)c2ccccn2)s1	11%	79µM*	10µM*	.	14%
O=C(NCCCN1CCCC1)c1ccc(CS(=O)(=O)c2ccc(Cl)cc2)o1	-17%	0%	-14%	.	41%
COc1cc2nc(N3CCN(C(=O)OCc4ccccc4)C(C(=O)NC(C)(C)C)C3)nc(N)c2cc1OC (configuration not stated)	5.6µM*!	.	.	.	.
Cc1ccc(NS(=O)(=O)c2ccc3c(c2)n(C)c(=O)n3C)cc1	-12%[2.33 µM]	-7%	-23%	.	31%
COc1ccc(C2C=C(c3ccccc3)Nc3nc(NC(=O)/C=C/c4ccccc4)nn32)cc1 (configuration not stated)	-35%[59 µM]	2%	4%	.	49%
COc1ccc(C)cc1NC(=O)CSc1ncc2c(n1)-c1ccc(Cl)cc1N(Cc1ccccc1)S2(=O)=O	-31%[59 µM]	-33%	50µM*	.	-21%
Oc1ccc2ccccc2c1C=NCc1ccccc1	28µM*	?	-36%	?	-1%
SMILES	G9a inh	JMJD2A Tudor inh	BAZ2B block	L3MBTL1 inh	HP1b binding inh
O=C(O)Cc1c[nH]c2cccc(O)c12	-33%[12.7 µM]	22µM*	35µM*	5.6µM*	35µM*
Cc1ccc(C(=O)O)cc1NC(=S)NC(=O)c1ccc(-c2ccccc2)cc1	14µM*	?	-32%	-15%	?
O=C1CCC(=O)N1CCC(c1ccc(F)cc1)c1ccco1 (configuration not stated)	5%[12.7 µM]	-17%	-8%	-11%	19%
Cc1ccc(Cn2c(=O)c3cccnc3n(Cc3ccc(F)cc3)c2=O)cc1	53%[59 µM]	36%	12%	.	117%
CC(=O)NS(=O)(=O)c1ccc(N=NN2CCOCC2)cc1	2%[59 µM]	-7%	-6%	7%	45%
COc1cccc(NC(=O)C2CCN(S(=O)(=O)c3cccc4nonc34)CC2)c1	-3%[59 µM]	3%	-1%	.	7%
Cc1ccc(C(=O)CSC2=C(C#N)C(c3ccco3)CC(=O)N2)c(C)c1 (configuration not stated)	?	50µM*	.	?	-40%
CSCCOC(=O)C1=C(C)Nc2ccc(C)cc2S1	25µM*	79µM*	45µM*	.	-67%
CCSc1nc(N)c(C#N)c(-c2ccccc2Cl)c1C#N	16µM*	1%	11%	.	59%
N#Cc1ccccc1Cn1c(=O)n(CCCCC(=O)NCc2ccc3c(c2)OCO3)c(=O)c2ccccc21	-21%[59 µM]	-6%	5%	.	20%
Cc1ccc(S(=O)(=O)Nc2ccc(S(=O)(=O)N3CCOCC3)cc2)cc1[N+](=O)[O-]	14%	-11%	4%	.	16%
Cc1ccccc1C(=O)Nc1cccc(C(=O)OCc2cc(=O)n3c(C)csc3n2)c1	12%[59 µM]	-10%	-10%	.	19%
Cc1c(N2C(=O)/C(=C\c3ccc(N(C)C)cc3)N(C)C2=S)c(=O)n(-c2ccccc2)n1C	40µM*	?	45µM*	-15%	?
CC(=O)Nc1cccc(NC(=O)CSc2nnc3ccc(-c4ccncc4)nn23)c1	-7%	-3%	3%	-3%	28%
Cc1ccc(C2CC2C(=O)NNC(=S)Nc2cccc(Cl)c2)cc1 (configuration not stated)	?	-34%	-28%	26%[11.4 µM]	-34%
NC(=S)Nc1cnc2ccccc2c1	50µM*	-9%	9%	1%	21%
CCOc1ccc(/C(CCC(=O)O)=N/NC(=S)NC(C)C)cc1	22µM*	-20%	-26%	4%	-10%
CCOc1[nH]c(/N=C/c2ccc(OC)cc2)c(C#N)c1C#N	.	25µM*	.	.	?
O=C(c1ccc(F)cc1)c1cnc(Nc2ccccc2)s1	-23%	-13%	-17%	.	37%
N#CC1=C(S)N(c2ccccc2)C(c2ccc(-c3cc(Cl)ccc3Cl)o2)NC1=O (configuration not stated)	?	-32%	50µM*	-13%	4%
Cc1cccc(Oc2nc3ccccn3c(=O)c2/C=C(\C#N)c2nc3ccccc3s2)c1C	5.6µM*	2%	-1%[57.1 µM]	.	56%
O=C(CSc1ncccn1)N1CCN(S(=O)(=O)c2ccccc2)CC1	?	-8%	4%	.	46%
CCc1cc2ccccc2nc1SCC(=O)N1CCN(C(=O)c2ccco2)CC1	50µM*	-14%	?	2%	30%
O=S(=O)(Nc1cccc(Cl)c1)c1ccc2[nH]c3c(c2c1)CCCCCC3	-9%[59 µM]	?	?	.	-4%[57 µM]
COc1ccc(/C=C2\SC(=O)N(CCCC(=O)Nc3ccc(C(=O)O)cc3)C2=O)cc1OC	9%	-4%	-2%	.	15%
CCOC(=O)c1ccc(-n2c(N)c(C(=O)NCc3ccco3)sc2=S)cc1	?	25µM*	40µM*	-9%	16µM*
CCN(Cc1ccccc1)c1ccccc1	.	14%	.	.	73%
